Data reported in PubChem BioAssay.
Unmarked numbers belong to inactive results. The rule behind the calls is not given here.

Target: Pantothenate synthetase (Mycobacterium tuberculosis (strain ATCC 25618 / H37Rv)) (UniProt P9WIL5)
Test: Coupled enzyme confirmation of inhibitors against recombinant Mtb PanC (AID 375);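 note: 0% = full reaction with vehicle and 100% = no enzyme background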
Settings: coupled enzyme assay; at 10 µM, hits give high values

Pantothenate synthetase (Mycobacterium tuberculosis (strain ATCC 25618 / H37Rv)), sequence (P9WIL5 whole entry, looked up): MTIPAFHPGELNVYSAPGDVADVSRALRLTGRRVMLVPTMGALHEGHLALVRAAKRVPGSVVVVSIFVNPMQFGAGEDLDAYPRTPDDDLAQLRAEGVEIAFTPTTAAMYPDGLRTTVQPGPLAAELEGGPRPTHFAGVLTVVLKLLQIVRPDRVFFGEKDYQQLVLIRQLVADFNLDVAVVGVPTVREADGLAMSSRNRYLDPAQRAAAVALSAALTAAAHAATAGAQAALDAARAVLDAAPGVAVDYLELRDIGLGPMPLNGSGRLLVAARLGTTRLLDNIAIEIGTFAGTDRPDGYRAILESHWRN

Going from CCOC(=O)c1sc(C)c2c1NC(C)(c1cccs1)NC2=O (stereo not drawn) to CCOC(=O)c1ccc(NS(=O)(=O)c2ccc3c(c2)oc(=O)n3C)cc1, the inhibition falls from 4% to 0%.

First: COc1ccc(N2CCN(C(c3cccs3)c3nnnn3C3CCCC3)CC2)cc1 (stereo not drawn)
Second: COc1ccccc1NC(=O)N1CCN(c2cccc(C(F)(F)F)c2)CC1
The inhibition of the first is higher: 6% for the first, 4% for the second.

Fc1ccc(NCc2nnc(SCc3nnc(-c4ccccc4)o3)n2CC2CCCO2)cc1 (stereo not drawn) and Nn1c(Cc2ccccc2F)nnc1SCC(=O)N1CC(=O)Nc2ccccc21 are the same in inhibition: 0% for the first, 0% for the second.

Going from O=C(NC1CCCc2ccccc21)C1CCN(S(=O)(=O)c2cnc[nH]2)CC1 (stereo not drawn) to Cc1cccc(N2CCN(C(=O)C3CCCN(S(=O)(=O)c4cnc[nH]4)C3)CC2C)c1 (stereo not drawn), the inhibition falls from 2% to 0%.

Going from Cn1c(=N)c(S(=O)(=O)c2ccccc2)cc2c(=O)n3ccccc3nc21 to NS(=O)(=O)c1cc2c(cc1C(F)(F)F)NC(Cc1ccccc1)NS2(=O)=O (stereo not drawn), the inhibition falls from 2% to 0%.

Going from Nc1nc2ccccc2n1/N=C/c1ccc(Br)cc1 to COc1ccc(C/C(O)=C(\C#N)c2nc3ccccc3s2)cc1, the inhibition rises from 1% to 4%.

First: COc1ccc(-c2cc(C(=O)NCc3ccc(Cl)cc3)no2)cc1OC
Second: COc1ccccc1NC(=O)NCc1ccc2c(c1)OCO2
The inhibition of the first is lower: 0% for the first, 1% for the second.

First: COc1ccc(NC(=O)N2CCC(O)(c3cccnc3)CC2)c(OC)c1
Second: CC(C)OC(=O)c1ccc(OC(=O)c2cccnc2)cc1
The inhibition of the first is higher: 3% for the first, 0% for the second.

Compared with O=C(CC1Oc2ccc(Cl)cc2NC1=O)NC1CCCCCC1 (stereo not drawn), O=C(NCCCN1CCCC1=O)c1cncc(Br)c1 is lower in inhibition: 6% for the first, 0% for the second.

Compared with CCOC(=O)N1CCN(C(=O)c2c(-c3ccccc3)noc2C)CC1, C=CCn1c(=O)[nH]c2cc(C(=O)N3CCN(c4ccc(C(C)=O)cc4)CC3)ccc2c1=O is higher in inhibition: 0% for the first, 1% for the second.

First: Cc1cc(C)nc(N2CCC(C(=O)Nc3ccc(Oc4ccccc4)cc3)CC2)n1
Second: CCOc1ccccc1C(=O)Nc1cc(=O)n(C)c(=O)n1C
The inhibition of the first is lower: 0% for the first, 10% for the second.

CCN(CC)S(=O)(=O)c1ccc(S(=O)(=O)N(Cc2ccccn2)Cc2ccco2)cc1 showed an inhibition of 11%.
